From PubChem
Only some compounds are listed: those with a hit (about 1.2% of all), similar ones and a draw of the others.
RXFP1 antagonist: RXFP1 (human) relaxin receptor antagonism; HEK293-RXFP1, relaxin-stimulated cAMP HTRF, 30 min; stronger effect = lower value; 350,000 compounds, 0.59% hits; activity change, negative = inhibition, % at 57.5 µM;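 active = activity change of -60% or lower, but not beyond a set lower limit; inconclusive = change between -60% and -40%, or beyond the set limit; inactive = change above -40%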
Target sequence (Q9HBX9 whole entry, looked up): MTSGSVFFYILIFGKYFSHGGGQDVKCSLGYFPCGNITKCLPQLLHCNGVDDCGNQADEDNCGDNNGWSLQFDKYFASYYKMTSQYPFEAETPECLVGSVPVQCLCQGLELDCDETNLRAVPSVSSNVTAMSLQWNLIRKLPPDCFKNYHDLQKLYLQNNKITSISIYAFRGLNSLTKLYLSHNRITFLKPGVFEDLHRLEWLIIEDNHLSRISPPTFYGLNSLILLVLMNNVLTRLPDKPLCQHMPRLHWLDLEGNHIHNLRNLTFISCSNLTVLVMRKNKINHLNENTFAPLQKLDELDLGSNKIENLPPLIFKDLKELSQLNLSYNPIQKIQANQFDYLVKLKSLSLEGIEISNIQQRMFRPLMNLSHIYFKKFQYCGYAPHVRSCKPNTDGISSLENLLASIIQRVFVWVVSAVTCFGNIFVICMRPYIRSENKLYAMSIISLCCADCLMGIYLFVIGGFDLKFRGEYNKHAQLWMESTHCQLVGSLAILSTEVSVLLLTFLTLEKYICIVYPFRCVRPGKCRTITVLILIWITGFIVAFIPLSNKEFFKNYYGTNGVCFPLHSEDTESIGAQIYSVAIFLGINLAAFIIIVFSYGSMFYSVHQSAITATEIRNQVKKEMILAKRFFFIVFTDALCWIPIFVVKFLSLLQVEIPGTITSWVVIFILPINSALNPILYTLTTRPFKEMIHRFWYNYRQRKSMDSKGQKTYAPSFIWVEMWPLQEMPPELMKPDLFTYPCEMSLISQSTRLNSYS
gsp agonist: agonists of gsp mutant (McCune-Albright syndrome). 340,000 compounds, 0.13% hits. gsp mutant cells, cAMP HTRF, 30 min. Potency, µM (top dose mostly 76.9 µM), usual class: activators; active = well fitted activation curve with a large enough effect; inconclusive = small, poorly fitted or top-dose-only effect, or another doubt; inactive = no such curve, though single readings can be large or run the other way; cell line not stated here;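 also: phosphodiesterase inhibitor Ro 20-1724 added with compounds to block cAMP breakdown; nearly all actives have a fitted effect of over 60% in size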
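Cells stably selected in G418 were plated at 2000/well, grown 16-24 hr, then given compounds in DMSO with the PDE inhibitor […] (300 uM solution added) for 30 min at 37C; cAMP was read by HTRF.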
Mm-Cpn inhibitor: blocks the Methanococcus maripaludis chaperonin Mm-Cpn. AID 504842. Potency, µM (titrated, usually from 76.9 µM), usual class: inhibitors. purified Mm-Cpn ATPase, ADP Transcreener TR-FRET. 330,000 compounds, 0.031% hits; also: nearly all actives have a fitted effect of over 80% in size
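Compound-treated chaperonin, 25 nM final, turns over 10 uM ATP at 37°C for 30 min following a 10 min preincubation; ADP generated competes with ADP-d2 for Eu-cryptate antibody, lowering FRET.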
CCT modulator: changes cytosolic chaperonin activity; purified chaperonin ATPase assay, HTRF ADP detection, 30 min; activity change, % (test concentration not listed), hits read low; 360,000 compounds, 0.3% hits; AID 651819; in the data active = activity change below about -30%
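ATPase activity: ADP formed was measured by HTRF Transcreener (665/615 nm ratio) after 30 min at 37 deg C with 10 uM ATP. Compounds screened at one 76 uM concentration against 40 or 20 nM TRiC in Tris pH 7.4/KCl/MgCl2/DTT buffer.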
gsp antag: gsp mutant antagonism. gsp-mutant cells, cAMP HTRF, 30 min. Potency, µM (series often up to 76.9 µM), most hits filed as inhibitors. 340,000 compounds, 0.4% hits. AID 624288; calls by dose curve; cell line not stated here;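 also: intracellular cAMP measured with PDE inhibitor Ro 20-1724 present during compound exposure; nearly all actives have a fitted effect of over 65% in size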
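Cells, 2000/well, grown 16–24 h in DMEM 10% FBS with 0.5 mg/ml G418, then compounds plus […] (300 uM addition stock), 30 min at 37C. cAMP read by HTRF (cAMP-d2 and anti-cAMP antibody-K in lysis buffer) after 30 min RT.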
RXFP1 ag: RXFP1 (human) receptor agonism. Potency, µM (series often up to 57.5 µM), hits mostly activators. AID 2676. HEK293T-RXFP1 cAMP TR-FRET, 30 min; response scale: percent of porcine relaxin response, buffer zero. Q9HBX9. 370,000 compounds, 0.3% hits; also: nearly all actives have a fitted effect of over 60% in size
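cAMP rise read by TR-FRET after 30 min, 37C compound exposure (up to 58 uM) in RXFP1-transfected HEK293 cells with Ro 20174 present. EC50 from Hill-equation fits, with 29 nM porcine relaxin as 100% and buffer as basal.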
Each line names hits and unclear results; the compound was inactive in the other large screens. Unless noted, calls follow the shape of the dose curve; as a rule, active = well fitted curve in the direction sought with a large enough effect; inconclusive = small, poorly fitted or top-dose-only effect, or another doubt; inactive = no such curve, though single readings can be large; an effect the other way counts as inactive or inconclusive.

COc1cccc(CNc2ccc3[nH]c(=O)[nH]c3c2)c1OCc1ccccc1	none
COc1ccc(N2CCN(C(=O)CCn3cnc4onc(-c5ccc(F)cc5)c4c3=O)CC2)cc1	none (no result: gsp agonist, Mm-Cpn inhibitor, CCT modulator, gsp antag)
O=C(C1=C(O)C(=O)N(c2nccs2)C1c1ccccc1)c1cc2ccccc2o1 (stereo not given)	gsp agonist inconclusive, RXFP1 ag 15.8µM
CSC1=NSC2=NC(=O)/C(=C/c3coc4ccccc4c3=O)C(=N)N12	gsp antag inconclusive
CCN(C(=O)c1cn(-c2ccc(OC)cc2)c(=O)c2ccccc12)c1cccc(Cl)c1	none (no result: gsp agonist, Mm-Cpn inhibitor, CCT modulator, gsp antag)
CCOC(=O)C(=O)Nc1ccc(Oc2ccccc2)cc1	none
O=C(Nc1ccc(Cl)cc1)C1CCCN(S(=O)(=O)c2ccc3[nH]c(=O)ccc3c2)C1 (stereo not given)	none (no result: gsp agonist, Mm-Cpn inhibitor, CCT modulator, gsp antag)
O=C1CCSC2(C(=O)N(Cc3ccc(F)cc3)c3ccccc32)N1c1ccc(Cl)cc1 (stereo not given)	RXFP1 antagonist -79 (no result: gsp agonist, Mm-Cpn inhibitor, CCT modulator, gsp antag)
Cc1ccc(S(=O)(=O)Nc2ccc3c(c2)C(=O)N([C@H](C)CO)C[C@H](C)[C@H](CN(C)C(=O)Nc2cccc4ccccc24)OCCCC[C@@H](C)O3)cc1	CCT modulator -30.9 (no result: Mm-Cpn inhibitor, gsp antag, RXFP1 ag)
Cc1sc2ncn(CC(=O)N3CCN(c4ccc(F)cc4)CC3)c(=O)c2c1S(=O)(=O)N1CCCCC1	none (no result: gsp agonist, Mm-Cpn inhibitor, CCT modulator, gsp antag)
CC(C)CC(=O)Nc1ccc2c(c1)oc1ccccc12	CCT modulator -40.3
Fc1ccc(-c2cc(C(F)(F)C(F)F)[nH]n2)cc1	CCT modulator -37
CCn1c(SCc2ccc(F)cc2Cl)nc(=O)c2c(C(=O)OC)cc(C3CC3)nc21	RXFP1 antagonist -84 (no result: gsp agonist, Mm-Cpn inhibitor, CCT modulator, gsp antag)
COc1ccc(N(C)C(=O)c2cn(C3CCCCC3)c(=O)c3c2c2ccccc2n3C)cc1	none (no result: gsp agonist, Mm-Cpn inhibitor, CCT modulator, gsp antag)
COc1ccc(NC(=O)C2CC(=O)N(Cc3ccc(C)cc3)C2)cc1S(=O)(=O)N1CCCCC1 (stereo not given)	none (no result: RXFP1 antagonist)
COc1ccc(-c2c3c([nH]c(=S)c2C#N)CCC3)cc1	gsp agonist 4.5µM, RXFP1 ag 32µM
NC(=O)c1ccccc1N/C=C1\CCCCC1=O	gsp antag 50.1µM
CCCCCC(=O)N/N=C/c1ccc([N+](=O)[O-])o1	none
CCN(CC)CC(O)Cn1c(C)c(-c2ccccc2)c2cc([N+](=O)[O-])ccc21 (stereo not given)	RXFP1 antagonist -89.4
COC(=O)c1sccc1NC(=O)c1ccc(C)cc1	none
CC(C)CSC1=NSC2=NC(=O)/C(=C\c3cccs3)C(=N)N12	none
COc1cc(C(=O)NCCN2C(=O)S/C(=C\c3cccs3)C2=O)cc(OC)c1OC	gsp antag inconclusive
CCOCCn1ccc2c(OCC(=O)Nc3ccc(OC)c(OC)c3)cccc2c1=O	gsp antag 35.5µM
Cc1nc(-c2ccc(F)cc2)c(CC(=O)N(C)CC(=O)Nc2ccc(Cl)c(C(F)(F)F)c2)s1	gsp antag 31.6µM (no result: Mm-Cpn inhibitor, RXFP1 ag)
CCOc1ccc(Nc2c(S(=O)(=O)c3ccccc3)cnc3ccc(CC)cc23)cc1	none (no result: gsp agonist, Mm-Cpn inhibitor, CCT modulator, gsp antag)
O=C(O)c1cccc(Nc2nc(-c3cc4ccccc4oc3=O)cs2)c1	gsp antag 35.5µM
CCn1c(SCc2ccccc2F)nc(=O)c2c(C(=O)OC)cc(C3CC3)nc21	RXFP1 antagonist -102 (no result: gsp agonist, Mm-Cpn inhibitor, CCT modulator, gsp antag)
CN(C)CCCCOc1ccc(Br)cc1Cl	CCT modulator -58.6
CCOc1cccc(/C=C2/NC(=O)N(CC(=O)Nc3cccc(C)c3)C2=O)c1O	RXFP1 antagonist -77, gsp agonist inconclusive
CC1CCN(c2oc(-c3cccs3)nc2S(=O)(=O)c2ccc(Cl)cc2)CC1	none (no result: gsp agonist, Mm-Cpn inhibitor, CCT modulator, gsp antag)
Cc1ccc(N(CCC#N)C(=O)CSc2nc3ccccc3c(=O)[nH]2)cc1	gsp antag 50.1µM
Cc1cc(Br)c2c(c1)/C(=C/C(=O)c1cccs1)C(=O)N2	none (no result: RXFP1 antagonist)
S=C(NCC1CCCO1)N1CCN(c2nc(-c3ccc(Cl)cc3)cs2)CC1 (stereo not given)	gsp antag 50µM
O=c1[nH]c(CCl)nc2cc(-c3ccc(F)cc3)sc12	gsp agonist inconclusive, CCT modulator -39.5
